Shown are actives, neighbours in structure and some others; about 2% of the full set was active somewhere.
Fam108B counter = mouse Fam108B serine hydrolase inhibitors, primary screen, counter-screen for RBBP9 inhibitor project, biochemical, fluorescence polarization; recombinant Fam108B, FP-Rh probe fluorescence polarization; inhibition, % at 9.51 µM; 300,000 compounds, 0.33% hits;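 active = inhibition above the screen mean inhibition plus 3 SD, computed separately per campaign, cut at about 18% in these data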;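 also: inhibitors lower polarization as less probe binds the enzyme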
LYPLA1 counter = LYPLA1 inhibitors, primary screen, counter-screen for PME1 inhibitor project, biochemical, fluorescence polarization, FP-Rh probe ABPP. recombinant LYPLA1. inhibition, % at 5.9 µM. 320,000 compounds, 0.16% hits. AID 2174, 2009;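 active = inhibition above the mean of all tested compounds plus 3 SD, set per campaign, cut at about 14% in these data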;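 also: inhibitors block serine hydrolase probe labeling of LYPLA1 so polarization falls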
GSTO1 counter = inhibitors of recombinant GSTO1, primary screen, counter-screen for RBBP9 inhibitor project, biochemical, fluorescence polarization; inhibition, % at 5.96 µM; Glutathione S-transferase omega-1 (Homo sapiens), P78417; 300,000 compounds, 1.1% hits; AID 1974, 2009; activity-based probe fluorescence polarization;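 active = inhibition above the campaign mean inhibition plus 3 SD, cut at about 35% in these data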
LYPLA2 inh = LYPLA2 inhibitors, primary screen, counter-screen for PME1 inhibitor project, biochemical, fluorescence polarization, FP-Rh probe ABPP. Acyl-protein thioesterase 2 (Homo sapiens), O95372. 320,000 compounds, 0.38% hits. recombinant LYPLA2. inhibition, % at 5.9 µM;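 active = inhibition above the screen-wide mean plus 3 SD, limit set per campaign, cut at about 26% in these data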
PREPL inhibitor = PREPL enzyme inhibitors, primary screen, biochemical, fluorescence polarization; recombinant PREPL, fluorescence polarization activity-based probe; 320,000 compounds, 0.68% hits; Prolyl endopeptidase-like (Homo sapiens), Q4J6C6; inhibition, % at 5.96 µM; in the data active = inhibition above about 43%
PME-1 primary = PME-1 inhibitors via competitive probe labeling, primary screen, biochemical, fluorescence polarization, FP-Rh probe, HTS; Protein phosphatase methylesterase 1 (Homo sapiens), Q9Y570; recombinant PME-1; inhibition, % at 5.9 µM; 320,000 compounds, 0.53% hits;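 active = inhibition above the campaign mean of all compounds plus 3 SD, cut at about 26% in these data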;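 also: competitive labeling of PME-1 active site by serine hydrolase directed probe; inhibitors block probe labeling so polarization falls and inhibition rises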
Target sequence (Q9Y570 whole entry, looked up): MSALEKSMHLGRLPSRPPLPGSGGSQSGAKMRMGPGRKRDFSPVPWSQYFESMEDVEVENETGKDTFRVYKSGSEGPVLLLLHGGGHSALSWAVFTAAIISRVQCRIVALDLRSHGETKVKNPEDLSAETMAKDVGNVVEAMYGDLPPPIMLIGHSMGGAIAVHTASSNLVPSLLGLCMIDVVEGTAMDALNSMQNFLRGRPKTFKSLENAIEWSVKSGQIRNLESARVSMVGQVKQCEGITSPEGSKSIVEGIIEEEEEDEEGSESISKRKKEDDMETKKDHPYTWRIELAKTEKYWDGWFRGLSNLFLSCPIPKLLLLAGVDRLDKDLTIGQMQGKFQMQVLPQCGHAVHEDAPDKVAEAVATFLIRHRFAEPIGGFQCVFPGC
GSTO1 inh conf = GSTO1 inhibitor hit confirmation, counter-screen for RBBP9 inhibitor project, biochemical, fluorescence polarization, triplicate; shares compounds with GSTO1 counter; recombinant GSTO1, probe fluorescence polarization; inhibition, % at 5.96 µM; AID 2176, 2009; 2,400 compounds, 54% hits;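 active = inhibition above the primary screen's cutoff, its mean inhibition plus 3 SD, cut at about 35% in these data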;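 also: loss of polarization as inhibitors block binding of rhodamine sulfonate ester activity probe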
Numbers stand for hits.

CCC(=O)N(CC)C1=C(O)c2ccccc2C(=O)C1=O was read as Fam108B counter inactive, LYPLA1 counter inactive, GSTO1 counter 37.8, LYPLA2 inh inactive, PREPL inhibitor inactive, PME-1 primary inactive and GSTO1 inh conf inactive.
`O=C(NCCc1c[nH]c2ccccc12)C(=O)NCC(c1ccco1)N1CCN(c2ccc(F)cc2)CC1` (centres undefined) gave Fam108B counter inactive, LYPLA1 counter inactive, GSTO1 counter inactive, LYPLA2 inh inactive, PREPL inhibitor inactive and PME-1 primary inactive.
Screening O=C(Nc1ccccc1)c1cn(CCBr)cn1 returned Fam108B counter inactive, LYPLA1 counter inactive, GSTO1 counter 61.7, LYPLA2 inh inactive, PREPL inhibitor inactive, PME-1 primary inactive and GSTO1 inh conf 73.0.
CC(NC(=O)c1cccs1)c1ccccc1 (centres undefined) was read as Fam108B counter inactive, LYPLA1 counter inactive, GSTO1 counter 63, LYPLA2 inh inactive, PREPL inhibitor inactive, PME-1 primary inactive and GSTO1 inh conf inactive.
For Cc1[nH][nH]c(=O)c1C(c1c(C)[nH][nH]c1=O)c1cn(Cc2ccc(F)cc2)c2ccccc12 the results were Fam108B counter inactive, LYPLA1 counter inactive, GSTO1 counter 56.3, LYPLA2 inh inactive, PREPL inhibitor inactive, PME-1 primary inactive and GSTO1 inh conf inactive.
Cc1ccc(C)c(N2CCN(C(=O)c3ccc(CSc4nc5ccncc5[nH]4)cc3)CC2)c1 was read as Fam108B counter inactive, LYPLA1 counter inactive, GSTO1 counter inactive, LYPLA2 inh inactive, PREPL inhibitor inactive and PME-1 primary inactive.
For Cc1cc(=O)n2nc(N3CCCC(C(=O)NCCCN4CC(C)CC(C)C4)C3)sc2n1 (centres undefined) the results were Fam108B counter inactive, LYPLA1 counter inactive, GSTO1 counter inactive, LYPLA2 inh inactive, PREPL inhibitor inactive and PME-1 primary inactive.
`OC(COCc1ccccc1)CN1CCN(c2ccccc2)CC1` (centres undefined) gave Fam108B counter inactive, LYPLA1 counter inactive, GSTO1 counter inactive, LYPLA2 inh inactive, PREPL inhibitor inactive and PME-1 primary inactive.
For COC(=O)C(C(C)=O)C1=C/C(=N\S(=O)(=O)c2ccc(C)cc2)c2ccccc2C1=O (centres undefined) the results were Fam108B counter inactive, LYPLA1 counter inactive, GSTO1 counter 49, LYPLA2 inh inactive, PREPL inhibitor inactive, PME-1 primary inactive and GSTO1 inh conf inactive.
For CCCC(=Nc1ccccc1)C1=C(O)C(C(=O)OC)C(C)(C)CC1=O (centres undefined) the results were Fam108B counter inactive, LYPLA1 counter inactive, GSTO1 counter inactive, LYPLA2 inh inactive, PREPL inhibitor inactive and PME-1 primary inactive.
C[C@H]1CN=C(N(C)C)N1CC1CCCCC1 was read as Fam108B counter inactive, LYPLA1 counter inactive, GSTO1 counter inactive, LYPLA2 inh inactive, PREPL inhibitor inactive and PME-1 primary inactive.
Screening O=C1C(Nc2ccccc2)=C(N2CCCCC2)C(=O)c2ccccc21 returned Fam108B counter inactive, LYPLA1 counter inactive, GSTO1 counter 62.2, LYPLA2 inh inactive, PREPL inhibitor inactive, PME-1 primary inactive and GSTO1 inh conf 56.2.
Cc1c(Cl)cccc1N=Cc1ccc([N+](=O)[O-])s1 was read as Fam108B counter inactive, LYPLA1 counter inactive, GSTO1 counter 39.5, LYPLA2 inh inactive, PREPL inhibitor inactive, PME-1 primary inactive and GSTO1 inh conf inactive.
Screening COc1ccc(OC(=O)c2ccncc2)cc1 returned Fam108B counter inactive, LYPLA1 counter inactive, GSTO1 counter inactive, LYPLA2 inh inactive, PREPL inhibitor inactive and PME-1 primary inactive.
`CC(C)CCN(C(=O)c1csnn1)C(C(=O)NC1CCCCC1)c1ccc(F)cc1` (centres undefined) gave Fam108B counter inactive, LYPLA1 counter inactive, GSTO1 counter inactive, LYPLA2 inh inactive, PREPL inhibitor inactive and PME-1 primary inactive.

Compound activity deposited in PubChem BioAssay by The Scripps Research Institute Molecular Screening Center.
